Consider ten compounds from ChEMBL document CHEMBL3988442, “University of Dundee, Small-Polar-MMV Screening Library” (2021).

For some assays here: Results with a measured potency or affinity are listed apart.

Holding throughout (set-up): scale not given: direction of the effect not stated beside the values
Assay [1] concerns the target Protein translocase subunit SecA (Escherichia coli (strain K12)) (UniProt P10408). Kind of assay: Assay to Identify E. coli SecA ATPase Inhibitors. It is filed as functional. The note with it: 30 µM.
The target of assay [2] is T1, Ubiquitin-activating enzyme e1, putative (Leishmania donovani (strain BPK282A1)) (UniProt E9BSI1).
T1 sequence (whole entry): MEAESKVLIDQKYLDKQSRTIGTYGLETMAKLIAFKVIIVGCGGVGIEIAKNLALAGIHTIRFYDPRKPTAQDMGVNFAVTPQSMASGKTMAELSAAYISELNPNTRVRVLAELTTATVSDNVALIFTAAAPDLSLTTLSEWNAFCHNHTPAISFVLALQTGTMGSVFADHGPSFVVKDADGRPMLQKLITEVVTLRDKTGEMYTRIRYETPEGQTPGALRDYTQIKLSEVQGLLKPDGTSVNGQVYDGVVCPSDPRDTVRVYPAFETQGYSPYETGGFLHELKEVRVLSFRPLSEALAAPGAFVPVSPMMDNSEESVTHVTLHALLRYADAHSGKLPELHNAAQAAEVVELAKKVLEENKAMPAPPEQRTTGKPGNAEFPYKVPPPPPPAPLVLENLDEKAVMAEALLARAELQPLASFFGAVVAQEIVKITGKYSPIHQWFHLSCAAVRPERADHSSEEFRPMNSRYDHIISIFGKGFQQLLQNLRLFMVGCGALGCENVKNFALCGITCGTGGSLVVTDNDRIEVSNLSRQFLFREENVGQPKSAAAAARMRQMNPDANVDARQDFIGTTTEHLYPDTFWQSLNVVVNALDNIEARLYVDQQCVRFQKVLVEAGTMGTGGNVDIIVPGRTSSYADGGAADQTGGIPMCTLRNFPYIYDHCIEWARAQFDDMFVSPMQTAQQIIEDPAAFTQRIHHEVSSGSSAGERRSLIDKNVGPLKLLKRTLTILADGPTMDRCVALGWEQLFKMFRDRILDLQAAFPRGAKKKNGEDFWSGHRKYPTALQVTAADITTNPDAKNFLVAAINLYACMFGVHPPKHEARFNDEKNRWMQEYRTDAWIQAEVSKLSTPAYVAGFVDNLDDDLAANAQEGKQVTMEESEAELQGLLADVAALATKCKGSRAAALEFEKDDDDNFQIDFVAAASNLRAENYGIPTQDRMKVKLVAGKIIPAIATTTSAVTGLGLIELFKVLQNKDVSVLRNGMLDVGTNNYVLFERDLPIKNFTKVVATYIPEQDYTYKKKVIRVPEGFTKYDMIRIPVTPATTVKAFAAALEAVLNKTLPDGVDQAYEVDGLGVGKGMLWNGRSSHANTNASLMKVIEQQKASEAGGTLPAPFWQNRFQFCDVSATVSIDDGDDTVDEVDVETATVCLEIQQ
Kind of assay: Leishmania donovani Ubiquitin Activating Enzyme (LdE1). It is filed as functional. The note with it: 30 µM.

Assay [3] deals with AMP-activated protein kinase, AMPK (Homo sapiens) (UniProt P54646+O43741+P54619+Q9UGJ0+Q9Y478+Q13131+Q9UGI9). Kind of assay: AMP-dependent Kinase enzyme assay. An in vitro enzyme assay that detects ADP turnover that is directly proportional to AMPK activity. This uses naive AMPK that is activated during the assay with MK-8722. The format is functional. The note with it: 30 µM.

Assay [4] addresses Sialic acid-binding Ig-like lectin 9 (Homo sapiens) (UniProt Q9Y336). As to the kind of experiment: Hs-Siglec9 ALPHAscreen SOP 20170721. The conditions noted are these: 10 µM. (In Alpha technology, singlet oxygen from a donor bead excites a nearby acceptor bead.)
In assay [5] the test system is Trypanosoma cruzi. Kind of assay: Trypanosoma cruzi phosphomannomutase and mannose-1-phosphate guanylyltransferase assay. The format is functional. The conditions noted are these: 10 µM.
In assay [6] the target is T2, Arginase-2, mitochondrial (Homo sapiens) (UniProt P78540).
T2 sequence (whole entry): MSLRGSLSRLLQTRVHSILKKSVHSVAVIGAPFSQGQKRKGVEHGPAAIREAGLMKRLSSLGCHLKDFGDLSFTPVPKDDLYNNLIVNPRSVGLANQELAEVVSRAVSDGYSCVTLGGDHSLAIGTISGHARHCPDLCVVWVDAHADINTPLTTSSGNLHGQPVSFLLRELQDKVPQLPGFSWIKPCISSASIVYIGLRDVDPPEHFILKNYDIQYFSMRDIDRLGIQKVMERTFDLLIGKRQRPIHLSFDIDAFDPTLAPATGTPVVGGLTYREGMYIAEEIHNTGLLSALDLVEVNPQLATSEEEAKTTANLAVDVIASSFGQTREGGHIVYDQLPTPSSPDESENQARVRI
As to the kind of experiment: in vitro enzyme assay to detect the production of urea directly proportional to the activity of Arginase II. Further: in the data most compounds retested in dose-response had high values. The format is functional. The conditions noted are these: 33.3 µM.

Assay [7] concerns the target T3, Proteasome subunit beta (Trypanosoma cruzi) (UniProt O96673).
T3 sequence (whole entry): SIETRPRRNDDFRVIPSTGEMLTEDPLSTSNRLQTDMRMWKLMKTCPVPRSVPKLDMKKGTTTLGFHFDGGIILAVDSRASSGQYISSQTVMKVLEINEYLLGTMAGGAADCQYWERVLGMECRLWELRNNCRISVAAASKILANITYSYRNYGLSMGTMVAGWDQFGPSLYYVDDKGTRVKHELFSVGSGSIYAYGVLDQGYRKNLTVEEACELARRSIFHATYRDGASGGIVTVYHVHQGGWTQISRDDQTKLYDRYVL
Kind of assay: Trypanosoma cruzi proteasome chymotrypsin-like activity (TcProtChymo) assay. Further: in the data most compounds retested in dose-response had high values. It is filed as functional. The note with it: 9.37 µM.

The species named for assay [8] is Homo sapiens. Kind of assay: To identify inhibition of the IFN signalling (Jak-Stat) pathway via expression of an eGFP reporter gene under the control of an IFN-stimulated response element (ISRE) containing MxA promoter. It is filed as functional. The conditions noted are these: 30 µM. On the technique in general: A reporter such as luciferase makes a cellular process visible.

The target of assay [9] is T4, Tyrosyl-tRNA synthetase, putative (Trypanosoma cruzi (strain CL Brener)) (UniProt Q4DSP6).
T4 sequence (whole entry): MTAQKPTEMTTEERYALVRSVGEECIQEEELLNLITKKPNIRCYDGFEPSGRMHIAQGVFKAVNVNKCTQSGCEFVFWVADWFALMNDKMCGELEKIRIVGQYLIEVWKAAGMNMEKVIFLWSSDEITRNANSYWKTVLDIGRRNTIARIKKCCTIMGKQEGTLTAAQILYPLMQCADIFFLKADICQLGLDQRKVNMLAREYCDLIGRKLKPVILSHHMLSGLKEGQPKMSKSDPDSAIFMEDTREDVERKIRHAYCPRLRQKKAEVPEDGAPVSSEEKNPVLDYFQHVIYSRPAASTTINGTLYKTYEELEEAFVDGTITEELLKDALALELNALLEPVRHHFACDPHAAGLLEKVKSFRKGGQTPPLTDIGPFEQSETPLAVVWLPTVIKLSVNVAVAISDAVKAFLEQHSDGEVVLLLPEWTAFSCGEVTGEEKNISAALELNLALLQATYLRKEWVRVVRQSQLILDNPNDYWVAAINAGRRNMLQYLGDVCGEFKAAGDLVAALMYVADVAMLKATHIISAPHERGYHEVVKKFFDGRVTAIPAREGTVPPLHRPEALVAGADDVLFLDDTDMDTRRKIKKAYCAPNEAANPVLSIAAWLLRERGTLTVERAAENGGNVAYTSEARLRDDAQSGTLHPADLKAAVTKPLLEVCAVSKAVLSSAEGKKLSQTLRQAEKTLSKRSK
As to the kind of experiment: Trypanosoma cruzi tyrosyl tRNA synthetase (TcYRS) _High Tyrosine SOP. Further: in the data most compounds retested in dose-response had high values. It is filed as functional. The conditions noted are these: 30 µM.

Assay [10] concerns the target T4, Tyrosyl-tRNA synthetase, putative (Trypanosoma cruzi (strain CL Brener)). As to the kind of experiment: Trypanosoma cruzi tyrosyl tRNA synthetase (TcYRS) SOP. It is filed as functional. The conditions noted are these: 30 µM.
Assay [11] deals with Chromo domain-containing protein 1 (Saccharomyces cerevisiae (strain ATCC 204508 / S288c) (Baker's yeast)) (UniProt P32657). As to the kind of experiment: ScCHD-1 Enzyme Inhibition Assay. Further: in the data most compounds retested in dose-response had high values. The conditions noted are these: 30 µM. The format is functional.
Chain of Chromo domain-containing protein 1 (Saccharomyces cerevisiae (strain ATCC 204508 / S288c) (Baker's yeast)) (P32657 whole entry, the tested form may be a part): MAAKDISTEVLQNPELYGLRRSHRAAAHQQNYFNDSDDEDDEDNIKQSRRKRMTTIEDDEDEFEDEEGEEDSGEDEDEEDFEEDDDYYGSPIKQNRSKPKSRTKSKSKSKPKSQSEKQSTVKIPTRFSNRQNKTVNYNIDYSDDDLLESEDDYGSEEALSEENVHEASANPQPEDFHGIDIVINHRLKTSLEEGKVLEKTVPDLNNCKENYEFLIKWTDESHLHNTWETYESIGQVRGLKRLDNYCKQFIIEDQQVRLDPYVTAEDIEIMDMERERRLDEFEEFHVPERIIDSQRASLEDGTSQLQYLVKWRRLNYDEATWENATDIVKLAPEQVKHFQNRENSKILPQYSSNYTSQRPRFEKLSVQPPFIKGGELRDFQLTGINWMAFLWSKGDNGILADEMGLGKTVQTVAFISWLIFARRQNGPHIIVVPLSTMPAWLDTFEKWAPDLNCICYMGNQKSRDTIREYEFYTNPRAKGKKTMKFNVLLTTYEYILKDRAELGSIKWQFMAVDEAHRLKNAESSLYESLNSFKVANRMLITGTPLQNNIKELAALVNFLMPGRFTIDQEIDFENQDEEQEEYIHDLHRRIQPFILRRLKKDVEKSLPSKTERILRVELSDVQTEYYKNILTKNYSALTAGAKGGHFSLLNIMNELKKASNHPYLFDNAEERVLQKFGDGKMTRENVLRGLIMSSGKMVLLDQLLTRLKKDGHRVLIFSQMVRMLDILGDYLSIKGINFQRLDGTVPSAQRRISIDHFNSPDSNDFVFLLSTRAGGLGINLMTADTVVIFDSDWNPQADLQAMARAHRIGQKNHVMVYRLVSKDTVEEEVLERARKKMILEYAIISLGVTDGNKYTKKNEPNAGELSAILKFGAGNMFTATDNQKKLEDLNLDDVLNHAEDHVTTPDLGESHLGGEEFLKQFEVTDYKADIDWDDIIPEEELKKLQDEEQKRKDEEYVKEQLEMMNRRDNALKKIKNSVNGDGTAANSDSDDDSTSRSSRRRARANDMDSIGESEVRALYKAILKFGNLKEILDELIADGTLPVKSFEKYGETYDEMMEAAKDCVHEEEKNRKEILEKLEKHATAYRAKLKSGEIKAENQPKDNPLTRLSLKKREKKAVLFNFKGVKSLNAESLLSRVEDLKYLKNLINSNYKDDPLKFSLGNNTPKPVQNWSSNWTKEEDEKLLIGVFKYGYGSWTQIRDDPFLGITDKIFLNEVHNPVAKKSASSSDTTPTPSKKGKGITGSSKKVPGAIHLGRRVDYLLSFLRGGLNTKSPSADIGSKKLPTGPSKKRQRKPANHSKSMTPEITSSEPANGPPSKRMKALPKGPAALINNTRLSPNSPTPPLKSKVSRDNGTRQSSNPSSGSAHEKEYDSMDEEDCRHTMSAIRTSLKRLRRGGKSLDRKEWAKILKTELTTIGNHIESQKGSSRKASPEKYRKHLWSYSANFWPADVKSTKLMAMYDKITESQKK

Chain of Protein translocase subunit SecA (Escherichia coli (strain K12)) (P10408 whole entry): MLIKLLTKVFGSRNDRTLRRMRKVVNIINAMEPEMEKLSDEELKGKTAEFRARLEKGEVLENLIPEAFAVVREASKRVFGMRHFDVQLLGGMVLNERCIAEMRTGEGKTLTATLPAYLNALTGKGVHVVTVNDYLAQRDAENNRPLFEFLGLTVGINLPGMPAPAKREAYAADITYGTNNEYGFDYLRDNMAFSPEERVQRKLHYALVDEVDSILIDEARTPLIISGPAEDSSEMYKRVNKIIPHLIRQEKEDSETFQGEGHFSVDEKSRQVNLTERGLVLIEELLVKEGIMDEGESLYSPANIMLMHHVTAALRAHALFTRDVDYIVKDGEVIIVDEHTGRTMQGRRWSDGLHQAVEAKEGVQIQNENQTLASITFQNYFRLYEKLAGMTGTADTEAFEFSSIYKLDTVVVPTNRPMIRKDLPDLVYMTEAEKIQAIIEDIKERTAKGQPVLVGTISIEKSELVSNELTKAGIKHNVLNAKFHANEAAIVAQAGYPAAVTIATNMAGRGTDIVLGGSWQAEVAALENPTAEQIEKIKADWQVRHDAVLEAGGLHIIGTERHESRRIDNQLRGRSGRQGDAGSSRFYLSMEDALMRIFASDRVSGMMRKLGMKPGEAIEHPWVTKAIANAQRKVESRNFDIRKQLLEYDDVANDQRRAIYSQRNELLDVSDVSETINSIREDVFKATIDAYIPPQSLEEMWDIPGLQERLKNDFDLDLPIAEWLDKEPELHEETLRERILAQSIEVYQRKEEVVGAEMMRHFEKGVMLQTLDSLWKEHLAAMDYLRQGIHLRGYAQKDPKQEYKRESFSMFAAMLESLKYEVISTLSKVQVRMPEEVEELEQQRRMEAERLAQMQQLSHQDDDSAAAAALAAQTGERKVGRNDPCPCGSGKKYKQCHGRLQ
Chain of Sialic acid-binding Ig-like lectin 9 (Homo sapiens) (Q9Y336 whole entry): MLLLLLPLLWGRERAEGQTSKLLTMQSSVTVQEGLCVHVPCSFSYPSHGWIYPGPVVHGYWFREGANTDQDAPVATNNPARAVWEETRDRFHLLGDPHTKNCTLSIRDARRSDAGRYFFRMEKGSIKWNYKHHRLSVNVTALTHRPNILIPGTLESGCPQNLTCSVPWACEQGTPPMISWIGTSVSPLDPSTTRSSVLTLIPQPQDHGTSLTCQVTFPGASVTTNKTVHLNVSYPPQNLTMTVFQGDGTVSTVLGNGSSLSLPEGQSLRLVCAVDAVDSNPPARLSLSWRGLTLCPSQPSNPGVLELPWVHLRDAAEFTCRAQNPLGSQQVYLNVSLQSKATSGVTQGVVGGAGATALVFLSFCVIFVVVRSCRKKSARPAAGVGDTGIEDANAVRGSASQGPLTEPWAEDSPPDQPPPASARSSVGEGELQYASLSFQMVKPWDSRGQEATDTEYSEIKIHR

Turning to `COc1cnc(N2CCC(Oc3ccccc3OC)(C(=O)O)CC2)nc1`, the Percent Effect in [1] was -5.13%; in assay [2] it was 11%; in assay [3] it was 0.422%; in assay [4] it was 4.04%; in assay [5], 0.595%; in assay [6], -2%. Also, the Percent Effect in assay [7] is 8.99%; in assay [8], -4.79%; in assay [9], 5.21%; in assay [10], 8.64%; in assay [11], -4.67%.
Turning to `Cc1ccc(N2CCCC(NCc3ccsc3)C2)nn1` (stereo not given), the Percent Effect in assay [1] was 1.41%; in assay [2], 13.5%; in assay [3], -7.55%; in [4] it was 2.96%; in assay [5], -6.7%; in assay [6], 1.6%. Besides, the Percent Effect in assay [7] is 8.29%; in [8], 11%; in assay [9], 4.43%; in assay [10], 16.1%; in assay [11] it was -7.21%.
With `CN(C)C(=O)CNC(=O)Nc1cccc(Cl)c1SC(F)F`, the Percent Effect in assay [1] is -3.28%; in assay [2], 1.39%; in assay [3], 2.42%; in assay [4], 11.5%; in assay [5], -7.09%; in assay [6] it was 1.77%. The Percent Effect is 1.05% in assay [7]; -0.391% in [8]; 1.05% in [9]; -2.56% in [10]; 0.00979% in [11].
Turning to `COc1c(CNCCNC(=O)Cc2ccc(F)cc2)c(C)nn1C`, the Percent Effect in assay [1] was -1.17%; in assay [2], 13.5%; in [3], 1.18%; in assay [4], -2.01%; in assay [5], -7.52%; in assay [6] it was -4.99%. Also, the Percent Effect in assay [7] is 13.1%; in assay [8] it was 12.1%; in assay [9], 1.98%; in assay [10] it was -18.3%; in [11], -8.36%.
For `CCN(CC)Cc1ccc(C(=O)N2CCCCC2Cn2cccn2)o1` (stereo not given), the Percent Effect is -1.67% in assay [1]; -5.41% in assay [2]; 0.822% in [3]; 4.06% in assay [4]; -0.0929% in assay [5]; -1.29% in assay [6]. Also, the Percent Effect in assay [7] worked out at 3.23%; in assay [8] it was 2.84%; in assay [9], 0%; in [10] it was 1.22%; in assay [11], 0.882%.
On to `Cc1nn(C)c(Cl)c1C1CCCN1C(=O)c1cc[nH]n1` (stereo not given), for which the Percent Effect in [1] was -1.54%; in [2] it was 2.7%; in assay [3] it was -1.34%; in [4], 13.1%; in assay [5] it was 2.74%; in assay [6] it was -2%. Further, the Percent Effect in assay [7] is 8.83%; in assay [8], -3.1%; in [9], 2.46%; in assay [10], 11.1%; in assay [11] it was -9.56%.
With `CC(C)CCN1Cc2c(C(=O)O)ncn2-c2ccccc2S1(=O)=O`, the Percent Effect is 0.538% in assay [1]; 16.2% in [2]; 16.3% in [3]; -10.3% in assay [4]; -3.42% in [5]; 0.319% in [6]. The Percent Effect in assay [7] was 10.7%; in assay [8] it was 10.4%; in [9] it was 4.32%; in [10], 10.3%; in [11], -8.5%.
Regarding `c1coc(-c2nnc(CN3CCOC(Cn4cccn4)C3)o2)c1` (stereo not given), the Percent Effect in [1] was -5.27%; in assay [2], 7.59%; in assay [3], -2.15%; in assay [4], 1.36%; in assay [5], 6.89%; in assay [6] it was 0.76%. The Percent Effect was 11.6% in [7]; 8.37% in assay [8]; 5.42% in assay [9]; 13.9% in [10]; -6.49% in assay [11].
Regarding `COCCC(=O)N1CCC2(COCc3cnc(N4CCOCC4)nc32)C1` (stereo not given), the Percent Effect in assay [1] is -4.87%; in assay [2] it was 10.7%; in assay [3], 18.4%; in assay [4], -1.98%; in [5], -5.51%; in [6], 2.1%. Moreover, the Percent Effect in assay [7] is 8.02%; in [8], 11.9%; in [9], 0%; in assay [10], 6.41%; in assay [11], -0.906%.
For the compound `Cc1cc(CN2CCOCS2(=O)=O)ccc1F`, the Percent Effect was 2.12% in [1]; 5.41% in [2]; -2.01% in assay [3]; 3.16% in assay [4]; -5.21% in assay [5]; 4.29% in [6]. The Percent Effect in assay [7] is 16.4%; in [8] it was 9.21%; in assay [9], 4.76%; in [10], 4.88%; in [11], -2.56%.
